In PubChem BioAssay (NCATS):
Inconclusive results are not listed. Activity calls are given as the source filed them. Unless noted, calls come from the whole dose curve; as a rule, active = well fitted curve in the direction sought with a large enough effect; inconclusive = small, poorly fitted or top-dose-only effect, or another doubt; inactive = no such curve, though single readings can be large; an effect the other way counts as inactive or inconclusive.

Tests used:
[1] = biological target: Mitogen-activated protein kinase 10 (Mus musculus) (UniProt Q61831); assay: JNK3 AlphaScreen Assay (AID 530; active = well fitted curve in either direction with a large enough effect, not every such curve was filed as active;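 note: kinase came from lysate of stimulated human HepG2 cells; signal reports phosphorylation of biotinylated GST-cJun 1-79 at Ser73 with 10 µM ATP; % is set by controls: 0 for no effect and ±100 for the full control effect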)
In short: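 Kinase buffer: 20 mM Tris-HCl pH 7.6, 10 mM MgCl2, 1 mM DTT, 0.1 mM Na3VO4, 0.01% Tween-20; ATP 10 uM. Substrate biotin-GST-cJun(1-79), enzyme from activated HepG2 lysates. Detection by Ser73 phospho-antibody AlphaScreen.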

[2] = biological target: Cytochrome P450 3A4 (Homo sapiens) (UniProt P08684); assay: qHTS Assay for Inhibitors and Substrates of Cytochrome P450 3A4 (AID 884); note: nearly all actives have a fitted effect of over 50% in size; note: potency is the fitted concentration of half-maximal effect
In short: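 Luminescent readout of luciferin produced by CYP3A4 (20 nM) dealkylation of Luciferin-PPXE, 25 uM (its KM). NADPH-driven reaction ran 60 min at RT after 10 min compound preincubation; data scaled to 57 uM ketoconazole as 100% inhibition.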

[3] = qHTS Assay for Lipid Storage Modulators (AID 1519; calls by dose curve); conditions: Drosophila S3 cells, BODIPY lipid droplet/cell ratio, laser cytometry, cells loaded with oleic acid
In short: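 Cells seeded at 5,000 per well were treated with compounds over a concentration series and loaded with oleic acid (400 uM, as added). Lipid droplet fluorescence (488 nm excitation, 500-530 nm channel) was read by laser-scanning cytometry and normalized to 20 uM Triacsin C.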

[4] = biological target: Ubiquitin carboxyl-terminal hydrolase 1 (Homo sapiens) (UniProt O94782); assay: Inhibitors of USP1/UAF1: Pilot qHTS (AID 504865);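 note: rhodamine fluorescence freed from ubiquitin-rhodamine substrate followed over time; top concentration of the series differs between compounds; % is set by controls: 0 for no effect and ±100 for the full control effect; nearly all actives have a fitted effect of over 35% in size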
In short: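 USP1/UAF1 complex at 1 nM preincubated 15 min at room temperature with compound, then Ub-Rho substrate added at 150 nM final. Fluorescence (480/540 nm) read kinetically in 50 mM HEPES pH 7.8, 0.5 mM EDTA, 1 mM TCEP, 0.1 mg/ml BSA, 0.01% Tween-20.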

[5] = biological target: Lysosomal acid glucosylceramidase (Homo sapiens) (UniProt P04062); assay: Glucocerebrosidase-p2 (AID 348; in the data active = potency below about 10 µM; note: potency is the fitted concentration of half-maximal effect); conditions: purified GBA, blue fluorogenic substrate, 40 min
In short: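 Normal human glucocerebrosidase (0.2 nM) with blue fluorogenic substrate (80 uM final) in citrate/phosphate pH 5.9 with 10mM sodium taurocholate, 0.01% tween-20; 40 min RT, NaOH/glycine stop; fluorescence Ex 365/Em 440; AC50 from a titration from 0.6 nM upwards.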

[6] = AP1 Signaling Pathway (AID 357; active = well fitted curve in either direction with a large enough effect, not every such curve was filed as active;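 note: ME-180 reporter cells stimulated with EGF at its EC50 level; % is set by controls: 0 for no effect and ±100 for the full control effect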)
In short: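 Modulation of EGF-driven AP-1 transcription was assessed with a beta-lactamase reporter in ME-180 cells. Compound and EC50 EGF were co-incubated 5 hours at 37 °C before 2.5-hour CCF4 loading at room temperature and dual-emission reading.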

[7] = biological target: Cytochrome P450 1A2 (Homo sapiens) (UniProt P05177); assay: p450-cyp1a2 (AID 410; calls by dose curve; note: potency is the fitted concentration of half-maximal effect;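 for activity change, negative = inhibition: -100% = full effect of reference inhibitor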)
In short: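 20nM CYP1A2, 100uM Luciferin-ME (=Km), 100mM KPO4; cpd 10 min RT; +NADPH regen, 60 min RT; stop/detect 20 min; luminescence. Normalized to furafylline 57 uM = full inhibition.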

[8] = NFAT Signaling Pathway (AID 444; active = well fitted curve in either direction with a large enough effect, not every such curve was filed as active;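 note: carbachol stimulus at about its EC50 of 1 µM final; % is set by controls: 0 for no effect and ±100 for the full control effect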); conditions: Jurkat NFAT-bla M1, carbachol, beta-lactamase ratio, 5 h
In short: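 Read-out: CCF4 FRET ratio (460 nm/530 nm) after 1 h RT dye loading, used for %activity and AC50 from titration series. Cells: Jurkat NFAT-β-lactamase/M1 line, treated with compound plus 1 uM carbachol for 5 h, 37 °C.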

[9] = Stat Signaling Pathway (AID 446; active = well fitted curve in either direction with a large enough effect, not every such curve was filed as active;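 note: ME-180 cervical cancer cells given 40 pM IL-6 alongside compound; SIE-controlled beta-lactamase reporter measured as 460/530 nm FRET emission ratio; % is set by controls: 0 for no effect and ±100 for the full control effect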)
In short: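 Overnight-plated ME-180 cells bearing a STAT Inducible Element beta-lactamase reporter; 5 h co-exposure to compound and 40 pM IL-6; values normalized to 300 pM IL-6 and 125 nM JAK inhibitor controls.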

[10] = biological target: Glucocorticoid receptor (Homo sapiens) (UniProt P04150); assay: GR-EFC Redistribution (AID 451; calls by dose curve; note: potency is the fitted concentration of half-maximal effect); conditions: CHO-K1 GR-EFC translocation, beta-gal luminescence, 2 h
In short: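 Translocation of GR-ED fusion to nuclear EA restores b-gal, read by luminescence after 1 h room-temperature detection. Engineered CHO-K1 biosensor cells, 1,000/well, exposed 2 h at 37 C to titrations up to 46 uM final.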

[11] = biological target: 3',5'-cyclic-AMP phosphodiesterase 4B (Homo sapiens) (UniProt Q07343); assay: qHTS Assay for Inhibitors of PDE-IV (AID 607; active = well fitted activation curve with a large enough effect in the main read-out, with a control signal flat, not every such curve was filed as active; note: % of control where 0% means no effect)
In short: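 Live HEK293 cells with a modified cyclic nucleotide-gated (CNG) channel report intracellular cAMP via membrane-potential dye fluorescence (ex 535/em 590 nm). Endogenous PDE-IV was targeted. Compounds were tested at up to 22.9 uM final; RO 20-1724 100 uM served as control.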

[12] = biological target: Cytochrome P450 3A4 (Homo sapiens) (UniProt P08684); assay: qHTS Assay for Activators of Cytochrome P450 3A4 (AID 885); note: nearly all actives have a fitted effect of over 65% in size
In short: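 Using 20nM recombinant human CYP3A4 in potassium phosphate (200mM), substrate Luciferin-PPXE at 25uM, luminescent luciferin detection followed a 60-min RT NADPH reaction; data scaled to 57 uM ketoconazole.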

[13] = biological target: Cytochrome P450 2D6 (Homo sapiens) (UniProt P10635); assay: qHTS Assay for Inhibitors and Substrates of Cytochrome P450 2D6 (AID 891); note: potency is the fitted concentration of half-maximal effect; nearly all actives have a fitted effect of over 60% in size
In short: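 Luminescent read-out of luciferin formed by 5 nM human CYP2D6 demethylating 30 uM Luciferin-ME EGE (Km level) over 60 min at room temperature after NADPH regeneration addition. Data normalized to full inhibition by 1.43 uM quinidine.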

[14] = biological target: ATP-dependent 6-phosphofructokinase (Trypanosoma brucei brucei) (UniProt O15648); assay: qHTS Assay to Find Inhibitors of T. brucei phosphofructokinase: hit validation (AID 492961)
In short: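 ADP-Glo luminescence read-out of ADP formed by 1.25 nM PFK from 0.1 mM ATP and 0.5 mM F6P (TEA pH 8.0, 45 min, RT). Compounds titrated; activity normalized to no-enzyme and full-enzyme controls.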

[15] = biological target: Luciferin 4-monooxygenase (Photinus pyralis) (UniProt P08659); assay: Biochemical firefly luciferase enzyme assay for NPC (AID 624030);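 note: purified P. pyralis luciferase at 10 nM with luciferin and ATP substrate; 0% = DMSO and -100% = full luciferase inhibition by PTC124 control; nearly all actives have a fitted effect of over 70% in size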
In short: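 Direct inhibition of firefly luciferase enzyme (10 nM final, 50 mM Tris Acetate) assessed by luminescence within 5 minutes. Percent activity scaled between DMSO and PTC124 positive control, with concentration-effect curves classified by fit quality and response.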

[16] = qHTS profiling for inhibitors of Plasmodium falciparum proliferation (AID 504749);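 note: 0% = DMSO vehicle and full inhibition = artemisinin control; nearly all actives have a fitted effect of over 60% in size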; conditions: P. falciparum in erythrocytes, SYBR Green DNA, 72 h
In short: (§1)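 In a 72 h erythrocytic culture (37 C, humidified, 5% CO2) at 2.5% hematocrit and 0.3% starting parasitemia, compounds were tested; SYBR Green I in detergent lysis buffer stained parasite DNA overnight.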

C2A = assay: as above; conditions: P. falciparum in erythrocytes, SYBR Green DNA, 72 h; series mostly up to 28.7 µM
In short: as §1

CP185 = assay: as above; conditions: P. falciparum in erythrocytes, SYBR Green DNA, 72 h; series mostly up to 28.7 µM
In short: as §1

FAB9 = assay: as above; conditions: P. falciparum in erythrocytes, SYBR Green DNA, 72 h; series mostly up to 28.7 µM
In short: as §1

[17] = biological target: Glucocorticoid receptor (Homo sapiens) (UniProt P04150); assay: GR-GFP Redistribution (AID 450;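 active = compounds whose dose series gives a full or clear partial fitted curve of increased nuclear translocation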; note: potency is the fitted concentration of half-maximal effect); conditions: U2OS GR-GFP nuclear translocation, laser cytometry, 2 h
[18] = measured here: cell count channel max response
[19] = measured here: lipid channel max response

Chain of Lysosomal acid glucosylceramidase (Homo sapiens) (P04062 whole entry, looked up): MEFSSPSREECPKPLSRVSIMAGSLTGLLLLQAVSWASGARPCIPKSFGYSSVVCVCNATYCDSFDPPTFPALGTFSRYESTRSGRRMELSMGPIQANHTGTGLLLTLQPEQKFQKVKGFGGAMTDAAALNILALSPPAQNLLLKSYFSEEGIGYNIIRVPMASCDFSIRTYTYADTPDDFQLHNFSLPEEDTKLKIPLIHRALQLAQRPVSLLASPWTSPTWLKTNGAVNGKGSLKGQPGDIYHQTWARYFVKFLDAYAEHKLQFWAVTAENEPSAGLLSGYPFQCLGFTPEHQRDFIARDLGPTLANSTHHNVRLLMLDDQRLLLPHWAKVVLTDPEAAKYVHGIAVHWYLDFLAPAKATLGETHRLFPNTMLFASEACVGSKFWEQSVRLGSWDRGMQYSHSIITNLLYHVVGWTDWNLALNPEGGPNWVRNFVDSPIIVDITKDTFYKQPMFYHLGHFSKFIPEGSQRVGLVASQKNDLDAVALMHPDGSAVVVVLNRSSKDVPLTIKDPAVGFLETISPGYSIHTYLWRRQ
Chain of 3',5'-cyclic-AMP phosphodiesterase 4B (Homo sapiens) (Q07343 whole entry, looked up): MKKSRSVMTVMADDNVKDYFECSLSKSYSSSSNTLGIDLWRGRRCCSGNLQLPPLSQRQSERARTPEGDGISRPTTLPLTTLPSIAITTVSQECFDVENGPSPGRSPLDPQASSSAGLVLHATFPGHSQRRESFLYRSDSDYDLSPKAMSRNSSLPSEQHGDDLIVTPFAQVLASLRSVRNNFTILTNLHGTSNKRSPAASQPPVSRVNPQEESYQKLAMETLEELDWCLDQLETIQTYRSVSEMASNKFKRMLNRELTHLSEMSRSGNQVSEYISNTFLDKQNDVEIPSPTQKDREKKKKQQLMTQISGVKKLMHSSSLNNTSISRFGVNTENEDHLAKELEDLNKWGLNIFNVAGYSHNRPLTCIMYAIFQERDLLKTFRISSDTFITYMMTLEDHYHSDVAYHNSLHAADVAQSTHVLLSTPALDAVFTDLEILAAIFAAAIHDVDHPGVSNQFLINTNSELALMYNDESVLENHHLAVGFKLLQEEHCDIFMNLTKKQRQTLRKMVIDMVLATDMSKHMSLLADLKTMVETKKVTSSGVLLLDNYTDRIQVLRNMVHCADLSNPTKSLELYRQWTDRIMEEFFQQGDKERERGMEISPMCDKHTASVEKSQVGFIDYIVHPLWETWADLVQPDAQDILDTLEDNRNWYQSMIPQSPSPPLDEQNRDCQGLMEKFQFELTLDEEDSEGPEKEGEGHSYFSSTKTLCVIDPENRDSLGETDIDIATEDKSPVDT
Chain of Cytochrome P450 1A2 (Homo sapiens) (P05177 whole entry, looked up): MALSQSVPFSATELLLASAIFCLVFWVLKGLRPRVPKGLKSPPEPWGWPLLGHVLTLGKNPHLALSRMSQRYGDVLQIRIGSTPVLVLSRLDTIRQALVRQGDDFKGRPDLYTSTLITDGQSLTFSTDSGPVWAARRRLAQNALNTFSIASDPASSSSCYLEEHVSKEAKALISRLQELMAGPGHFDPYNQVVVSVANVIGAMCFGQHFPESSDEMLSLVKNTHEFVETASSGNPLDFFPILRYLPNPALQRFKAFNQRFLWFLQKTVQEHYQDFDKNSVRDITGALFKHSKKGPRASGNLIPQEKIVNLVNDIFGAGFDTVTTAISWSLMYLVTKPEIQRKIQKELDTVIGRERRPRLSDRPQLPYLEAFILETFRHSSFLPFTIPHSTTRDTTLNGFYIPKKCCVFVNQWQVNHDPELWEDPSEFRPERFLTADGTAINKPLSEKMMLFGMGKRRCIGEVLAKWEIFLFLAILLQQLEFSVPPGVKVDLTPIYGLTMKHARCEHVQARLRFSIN
Chain of Glucocorticoid receptor (Homo sapiens) (P04150 whole entry, looked up, the tested form may be a part): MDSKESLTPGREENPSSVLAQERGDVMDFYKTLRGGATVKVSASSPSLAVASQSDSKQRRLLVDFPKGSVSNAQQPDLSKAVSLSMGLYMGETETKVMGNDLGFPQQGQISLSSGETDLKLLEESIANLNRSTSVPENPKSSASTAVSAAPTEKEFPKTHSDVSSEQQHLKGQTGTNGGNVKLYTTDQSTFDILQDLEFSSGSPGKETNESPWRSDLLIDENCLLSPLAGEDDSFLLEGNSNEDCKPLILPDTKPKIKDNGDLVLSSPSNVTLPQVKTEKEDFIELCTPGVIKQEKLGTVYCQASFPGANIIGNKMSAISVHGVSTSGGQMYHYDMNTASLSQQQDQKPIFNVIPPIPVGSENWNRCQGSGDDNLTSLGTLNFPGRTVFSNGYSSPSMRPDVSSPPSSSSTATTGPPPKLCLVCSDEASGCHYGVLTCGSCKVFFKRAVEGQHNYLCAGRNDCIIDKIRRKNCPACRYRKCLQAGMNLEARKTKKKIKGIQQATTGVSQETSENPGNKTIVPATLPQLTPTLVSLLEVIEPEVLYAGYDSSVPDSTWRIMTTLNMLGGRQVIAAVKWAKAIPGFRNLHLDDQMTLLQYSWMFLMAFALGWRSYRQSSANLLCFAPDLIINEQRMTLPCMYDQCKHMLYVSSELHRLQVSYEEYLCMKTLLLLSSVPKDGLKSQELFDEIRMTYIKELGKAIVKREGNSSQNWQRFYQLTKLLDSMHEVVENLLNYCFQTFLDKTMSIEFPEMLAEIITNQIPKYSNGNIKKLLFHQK
Chain of Ubiquitin carboxyl-terminal hydrolase 1 (Homo sapiens) (O94782 whole entry, looked up): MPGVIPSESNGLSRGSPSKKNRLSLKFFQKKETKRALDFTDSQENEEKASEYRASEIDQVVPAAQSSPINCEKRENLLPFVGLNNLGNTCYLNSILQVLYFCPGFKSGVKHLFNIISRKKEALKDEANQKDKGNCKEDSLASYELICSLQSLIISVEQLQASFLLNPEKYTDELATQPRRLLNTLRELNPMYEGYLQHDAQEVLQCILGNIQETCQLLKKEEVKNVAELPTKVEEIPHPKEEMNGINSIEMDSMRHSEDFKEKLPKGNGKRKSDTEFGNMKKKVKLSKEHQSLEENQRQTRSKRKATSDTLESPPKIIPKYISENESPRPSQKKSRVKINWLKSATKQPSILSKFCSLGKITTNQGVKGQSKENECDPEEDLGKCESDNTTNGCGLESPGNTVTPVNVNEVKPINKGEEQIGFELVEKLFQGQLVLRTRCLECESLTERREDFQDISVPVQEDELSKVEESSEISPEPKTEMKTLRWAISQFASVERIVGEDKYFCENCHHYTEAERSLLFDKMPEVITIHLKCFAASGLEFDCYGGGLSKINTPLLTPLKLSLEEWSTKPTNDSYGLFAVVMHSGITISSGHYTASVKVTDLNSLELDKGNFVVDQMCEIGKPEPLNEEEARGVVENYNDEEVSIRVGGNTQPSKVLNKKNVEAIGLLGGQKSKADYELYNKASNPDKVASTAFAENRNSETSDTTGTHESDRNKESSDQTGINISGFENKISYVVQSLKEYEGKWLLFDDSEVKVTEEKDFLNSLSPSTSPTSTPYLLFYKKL
Chain of Cytochrome P450 3A4 (Homo sapiens) (P08684 whole entry, looked up): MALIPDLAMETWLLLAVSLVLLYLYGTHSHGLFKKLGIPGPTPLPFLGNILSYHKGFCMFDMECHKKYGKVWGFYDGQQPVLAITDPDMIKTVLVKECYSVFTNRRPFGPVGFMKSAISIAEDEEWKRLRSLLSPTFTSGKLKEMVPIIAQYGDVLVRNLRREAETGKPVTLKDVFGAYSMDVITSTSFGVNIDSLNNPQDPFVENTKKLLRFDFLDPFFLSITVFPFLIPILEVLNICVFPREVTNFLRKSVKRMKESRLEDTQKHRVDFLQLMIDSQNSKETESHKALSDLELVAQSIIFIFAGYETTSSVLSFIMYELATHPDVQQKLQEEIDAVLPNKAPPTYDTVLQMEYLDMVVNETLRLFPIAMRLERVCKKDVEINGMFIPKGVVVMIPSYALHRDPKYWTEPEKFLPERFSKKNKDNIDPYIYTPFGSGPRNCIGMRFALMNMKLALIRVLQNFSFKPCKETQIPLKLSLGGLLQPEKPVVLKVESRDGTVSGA
Chain of ATP-dependent 6-phosphofructokinase (Trypanosoma brucei brucei) (O15648 whole entry, looked up): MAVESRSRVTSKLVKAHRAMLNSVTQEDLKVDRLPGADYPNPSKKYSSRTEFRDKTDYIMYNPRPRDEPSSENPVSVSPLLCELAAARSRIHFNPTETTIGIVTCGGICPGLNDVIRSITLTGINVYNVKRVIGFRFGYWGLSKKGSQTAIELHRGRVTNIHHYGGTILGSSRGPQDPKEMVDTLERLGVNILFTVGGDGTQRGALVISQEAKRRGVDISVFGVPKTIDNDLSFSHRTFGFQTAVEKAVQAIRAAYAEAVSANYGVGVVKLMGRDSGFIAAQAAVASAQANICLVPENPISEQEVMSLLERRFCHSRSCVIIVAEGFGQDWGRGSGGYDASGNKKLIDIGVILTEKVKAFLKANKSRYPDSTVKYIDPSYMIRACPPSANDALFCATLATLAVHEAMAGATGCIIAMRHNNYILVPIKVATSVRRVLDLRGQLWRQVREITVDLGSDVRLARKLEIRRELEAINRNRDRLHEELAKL
Chain of Luciferin 4-monooxygenase (Photinus pyralis) (P08659 whole entry, looked up): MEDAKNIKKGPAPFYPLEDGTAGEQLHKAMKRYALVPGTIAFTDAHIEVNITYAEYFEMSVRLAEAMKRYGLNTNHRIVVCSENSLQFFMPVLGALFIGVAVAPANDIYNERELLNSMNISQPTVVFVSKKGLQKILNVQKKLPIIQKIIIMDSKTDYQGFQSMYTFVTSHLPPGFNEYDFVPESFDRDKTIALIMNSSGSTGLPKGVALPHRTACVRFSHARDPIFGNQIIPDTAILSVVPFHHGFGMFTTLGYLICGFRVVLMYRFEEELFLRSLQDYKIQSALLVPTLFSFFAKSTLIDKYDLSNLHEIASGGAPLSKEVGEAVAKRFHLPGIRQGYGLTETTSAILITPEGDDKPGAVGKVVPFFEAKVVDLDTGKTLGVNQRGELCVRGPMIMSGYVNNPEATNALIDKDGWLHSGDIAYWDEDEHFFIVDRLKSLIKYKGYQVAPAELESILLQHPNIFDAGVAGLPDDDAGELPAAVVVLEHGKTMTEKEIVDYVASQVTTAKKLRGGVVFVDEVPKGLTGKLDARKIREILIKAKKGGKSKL

## COC(=O)NC(=S)Nc1ccccc1NC(=S)NC(=O)OC
[1]
  outcome: inactive
[2]
  Potency: inactive
[3]; at 57.5 µM (top of the series)
  activity change, negative = inhibition: 3.23% (inactive)
[3]; [18]
  max response: 8.02%
[3]; [19]
  max response: 10.3%
[4]
  Potency: inactive

## N#Cc1ccc(CN2CC[C@@]3(CCCN(C(=O)Oc4ccccc4)C3)C2)cc1
[5]
  Potency: > 11.4 µM (inactive)
[6]
  outcome: inactive
[7]
  Potency: 12.6 µM (active)
[8]; at 7.69 µM (top of the series)
  activity change, negative = inhibition: -16.4% (inactive)
[9]
  outcome: inactive
[10]
  Potency: > 46 µM (inactive)
[1]
  outcome: inactive
[11]
  Potency: inactive
[2]
  Potency: 7.94 µM (active)
[12]
  Potency: inactive
[13]
  Potency: 3.16 µM (active)
[3]; at 57.5 µM (top of the series)
  activity change, negative = inhibition: 4.98% (inactive)
[3]; [18]
  max response: 20.4%
[3]; [19]
  max response: 28.4%

## c1ccc(N=Nc2ccccc2)cc1
[2]
  Potency: inactive
[3]; at 57.5 µM (top of the series)
  activity change, negative = inhibition: -5.75% (inactive)
[3]; [18]
  max response: -21.5%
[3]; [19]
  max response: -24.4%
[4]
  Potency: inactive

## CC(C)CN1CC2(CCN(C(=O)Oc3ccccc3)CC2)C1
[5]
  Potency: > 11.4 µM (inactive)
[6]
  outcome: inactive
[7]
  Potency: inactive
[8]; at 7.69 µM (top of the series)
  activity change, negative = inhibition: -14.8% (inactive)
[9]
  outcome: inactive
[10]
  Potency: > 46 µM (inactive)
[1]
  outcome: inactive
[11]
  Potency: inactive
[3]; at 57.5 µM (top of the series)
  activity change, negative = inhibition: 2.95% (inactive)
[3]; [18]
  max response: -4.14%
[3]; [19]
  max response: 1.27%

## ClC1=C(Cl)C2(Cl)C3C4CC(C5OC45)C3C1(Cl)C2(Cl)Cl (stereo not drawn)
[1]
  outcome: inactive
[3]; at 57.5 µM (top of the series)
  activity change, negative = inhibition: 3.37% (inactive)
[3]; [18]
  max response: 8.98%
[3]; [19]
  max response: 15.6%
[14]
  Potency: inactive
[15]
  Potency: inactive
[16]; at 28.7 µM (top of the series), parasite line A
  activity, negative = inhibition: -12.8% (inactive)
[16]; at 28.7 µM (top of the series), parasite line B
  activity, negative = inhibition: -9.6% (inactive)
C2A
  Potency: inactive
CP185
  Potency: inactive
FAB9
  Potency: inactive

## O=C(Nc1cccc(F)c1)N1CCC2(CC1)CCN(C(=O)Oc1ccccc1)CC2
[5]
  Potency: > 11.4 µM (inactive)
[6]
  outcome: inactive
[7]
  Potency: inactive
[8]; at 7.69 µM (top of the series)
  activity change, negative = inhibition: 12% (inactive)
[9]
  outcome: inactive
[10]
  Potency: > 46 µM (inactive)
[1]
  outcome: inactive
[11]
  Potency: inactive
[3]; at 57.5 µM (top of the series)
  activity change, negative = inhibition: -7.04% (inactive)
[3]; [18]
  max response: -23.3%
[3]; [19]
  max response: -28%

## CC(C)c1c(CN(C)[C@@H](C)Cc2ccccc2)n(C)n(-c2ccccc2)c1=O
[6]
  outcome: inactive
[7]
  Potency: inactive
[8]; at 17.2 µM (top of the series)
  activity change, negative = inhibition: -17.7% (inactive)
[9]
  outcome: inactive
[17]
  Potency: > 20.6 µM (inactive)
[10]
  Potency: > 20.6 µM (inactive)
[1]
  outcome: inactive
[11]
  Potency: inactive
[2]
  Potency: 3.98 µM (active)
[12]
  Potency: inactive
[3]; at 25.7 µM (top of the series)
  activity change, negative = inhibition: -3.14% (inactive)
[3]; [18]
  max response: -13.6%
[3]; [19]
  max response: -14.7%
[14]
  Potency: inactive
[15]
  Potency: inactive
[16]; at 12.8 µM (top of the series), parasite line A
  activity, negative = inhibition: 6.98% (inactive)
C2A
  Potency: inactive
CP185
  Potency: inactive
FAB9
  Potency: inactive

## CCN1C[C@@]2(COC)CC[C@H](OC)[C@]34[C@@H]1[C@]1(OCO[C@@]15C[C@@H](OC)C1C[C@H]3[C@H]5[C@@H]1OC)[C@H](O)[C@@H]24
[6]
  outcome: inactive
[7]
  Potency: inactive
[8]; at 17.2 µM (top of the series)
  activity change, negative = inhibition: -1.05% (inactive)
[9]
  outcome: inactive
[17]
  Potency: > 20.6 µM (inactive)
[10]
  Potency: > 20.6 µM (inactive)
[1]
  outcome: inactive
[3]; at 25.7 µM (top of the series)
  activity change, negative = inhibition: -0.879% (inactive)
[3]; [18]
  max response: -14.7%
[3]; [19]
  max response: -15%
[4]
  Potency: inactive
